PubChem BioAssay (EPA / NIEHS)
Calls of active or inactive are those of the source. How the source made its calls: active means hit-call score of the fitted dose curve at least 0.9, where 1 is the maximum; inactive means score below 0.9.

Key:
[1] = ATG_PBREM_CIS: Attagene CIS-FACTORIAL HepG2 Assay for human Phenobarbital-responsive Enhancer Module (PBREM) (AID 2282955); details: HepG2 PBREM cis-reporter, Attagene multiplexed transcription; actives raise or lower the signal
In short: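 Transfected liver-derived HepG2 cells exposed 24 h; PBREM reporter transcript quantified via RT-PCR and capillary electrophoresis, with activity in either direction referenced to DMSO.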

[2] = target: Paired box protein Pax-6 (Homo sapiens) (UniProt P26367); assay: ATG_Pax6_CIS: Attagene CIS-FACTORIAL HepG2 Assay for human Paired Box 6 (PAX6) (AID 2282956); details: HepG2 CIS-FACTORIAL PAX6 reporter transcription, RNA readout; actives raise or lower the signal
Paired box protein Pax-6 (Homo sapiens), sequence (P26367 whole entry, looked up): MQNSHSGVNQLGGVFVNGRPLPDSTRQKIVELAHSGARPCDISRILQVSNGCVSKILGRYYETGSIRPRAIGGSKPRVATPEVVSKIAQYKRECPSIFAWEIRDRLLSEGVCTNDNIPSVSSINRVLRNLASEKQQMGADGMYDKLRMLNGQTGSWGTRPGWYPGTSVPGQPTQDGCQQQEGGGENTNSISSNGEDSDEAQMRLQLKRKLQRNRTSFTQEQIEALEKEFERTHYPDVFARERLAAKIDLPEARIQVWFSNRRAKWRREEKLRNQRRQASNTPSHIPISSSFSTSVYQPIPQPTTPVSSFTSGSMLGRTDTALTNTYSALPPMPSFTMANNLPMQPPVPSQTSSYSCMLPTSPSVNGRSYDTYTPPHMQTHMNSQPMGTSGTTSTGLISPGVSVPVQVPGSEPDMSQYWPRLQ
In short: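 Read-out is reporter transcript level, measured by RT-PCR with fluorescent primer extension and capillary electrophoresis after 24 h dosing of transfected HepG2 cells. Activity in either direction fitted relative to DMSO control.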

[3] = ATG_PXRE_CIS: Attagene CIS-FACTORIAL HepG2 Assay for human Pregnane X Receptor Element (PXRE) (AID 2282957); details: HepG2 Attagene CIS-FACTORIAL PXRE reporter, mRNA; actives raise or lower the signal
In short: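 Read-out: fluorescence of reporter-specific RT-PCR products resolved by capillary electrophoresis, fitted bidirectionally relative to DMSO. Human HepG2 liver cells carried transfected cis-promoter reporter units and were exposed to chemicals for 24 h.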

[4] = ATG_PPRE_CIS: Attagene CIS-FACTORIAL HepG2 Assay for human Peroxisome Proliferator-activated Response Element (PPRE) (AID 2282958); details: HepG2 PPRE cis-element reporter, Attagene transcription factor profiling; actives raise or lower the signal
In short: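 Measured endpoint: PPRE-controlled reporter mRNA, detected by RT-PCR and capillary electrophoresis fluorescence, from transiently transfected HepG2 cells 24 h after dosing. Curves fitted in both directions using DMSO baseline.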

[5] = ATG_RORE_CIS: Attagene CIS-FACTORIAL HepG2 Assay for human RAR-related Orphan Receptor Element (RORE) (AID 2282959); details: HepG2 Attagene cis-factorial RORE reporter, mRNA; actives raise or lower the signal
In short: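 Transiently transfected HepG2 reporter cells were treated 24 h. Reporter transcripts were detected by RT-PCR and capillary electrophoresis, with bidirectional fitting against DMSO.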

[6] = ATG_SREBP_CIS: Attagene CIS-FACTORIAL HepG2 Assay for human Sterol Regulatory Element Binding (SREBP) (AID 2282962); details: HepG2 Attagene cis-factorial SREBP reporter, mRNA; actives raise or lower the signal
In short: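 Endogenous SREBP activity read as cis-element-driven reporter transcript in transiently transfected HepG2, 24 h post-dosing; quantified via RT-PCR plus capillary electrophoresis of fluorescent fragments. Gain or loss of signal fitted relative to DMSO baseline.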

[7] = ATG_TA_CIS: Attagene CIS-FACTORIAL HepG2 Assay for human TA Basal Promoter (AID 2282964); details: HepG2 Attagene CIS-factorial TA basal promoter reporter; actives raise or lower the signal
In short: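 Transient MRTU transfection of HepG2 preceded 24 h compound exposure. Reporter mRNA levels were then read by RT-PCR with capillary electrophoresis, and this background-control endpoint was fitted bidirectionally to DMSO.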

[8] = target: Transcription factor Sp1 (Homo sapiens) (UniProt P08047); assay: ATG_Sp1_CIS: Attagene CIS-FACTORIAL HepG2 Assay for human Specificity Protein 1 (Sp1) (AID 2282961); details: HepG2 Sp1 cis-reporter transcription, actives raise or lower the signal
Transcription factor Sp1 (Homo sapiens), sequence (P08047 whole entry, looked up, the tested form may be a part): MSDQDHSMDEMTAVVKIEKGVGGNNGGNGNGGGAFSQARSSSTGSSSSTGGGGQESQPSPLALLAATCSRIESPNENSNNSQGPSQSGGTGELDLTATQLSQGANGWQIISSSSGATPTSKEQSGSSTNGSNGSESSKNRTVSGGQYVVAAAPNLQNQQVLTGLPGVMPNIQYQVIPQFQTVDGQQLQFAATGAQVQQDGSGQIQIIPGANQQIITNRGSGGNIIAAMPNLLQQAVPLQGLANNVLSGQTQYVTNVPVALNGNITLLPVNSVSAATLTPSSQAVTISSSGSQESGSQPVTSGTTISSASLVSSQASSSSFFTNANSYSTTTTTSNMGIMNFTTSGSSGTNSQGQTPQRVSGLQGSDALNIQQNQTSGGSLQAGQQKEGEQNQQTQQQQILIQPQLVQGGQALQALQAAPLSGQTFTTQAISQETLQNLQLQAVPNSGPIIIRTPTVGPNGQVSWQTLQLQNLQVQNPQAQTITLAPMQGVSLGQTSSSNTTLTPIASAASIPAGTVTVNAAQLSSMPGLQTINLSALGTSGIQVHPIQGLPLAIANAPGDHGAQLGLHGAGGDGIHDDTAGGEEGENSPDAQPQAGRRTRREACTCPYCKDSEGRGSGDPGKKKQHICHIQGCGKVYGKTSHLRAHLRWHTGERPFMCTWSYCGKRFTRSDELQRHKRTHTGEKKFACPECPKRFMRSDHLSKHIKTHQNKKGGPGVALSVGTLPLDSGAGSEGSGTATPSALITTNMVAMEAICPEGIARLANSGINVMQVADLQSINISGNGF
In short: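 Endpoint reflects endogenous Sp1 transcriptional activity, not an exogenous fusion protein: HepG2 cells with transfected cis-regulated reporters, 24 h dosing, RT-PCR/capillary electrophoresis mRNA read-out, DMSO-normalised bidirectional fit.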

[9] = target: Signal transducer and activator of transcription 3 (Homo sapiens) (UniProt P40763); assay: ATG_STAT3_CIS: Attagene CIS-FACTORIAL HepG2 Assay for human Signal Transducer and Activator of Transcription 3 (STAT3) (AID 2282963); details: HepG2, Attagene cis-factorial STAT3 reporter transcription; actives raise or lower the signal
Signal transducer and activator of transcription 3 (Homo sapiens), sequence (P40763 whole entry, looked up, the tested form may be a part): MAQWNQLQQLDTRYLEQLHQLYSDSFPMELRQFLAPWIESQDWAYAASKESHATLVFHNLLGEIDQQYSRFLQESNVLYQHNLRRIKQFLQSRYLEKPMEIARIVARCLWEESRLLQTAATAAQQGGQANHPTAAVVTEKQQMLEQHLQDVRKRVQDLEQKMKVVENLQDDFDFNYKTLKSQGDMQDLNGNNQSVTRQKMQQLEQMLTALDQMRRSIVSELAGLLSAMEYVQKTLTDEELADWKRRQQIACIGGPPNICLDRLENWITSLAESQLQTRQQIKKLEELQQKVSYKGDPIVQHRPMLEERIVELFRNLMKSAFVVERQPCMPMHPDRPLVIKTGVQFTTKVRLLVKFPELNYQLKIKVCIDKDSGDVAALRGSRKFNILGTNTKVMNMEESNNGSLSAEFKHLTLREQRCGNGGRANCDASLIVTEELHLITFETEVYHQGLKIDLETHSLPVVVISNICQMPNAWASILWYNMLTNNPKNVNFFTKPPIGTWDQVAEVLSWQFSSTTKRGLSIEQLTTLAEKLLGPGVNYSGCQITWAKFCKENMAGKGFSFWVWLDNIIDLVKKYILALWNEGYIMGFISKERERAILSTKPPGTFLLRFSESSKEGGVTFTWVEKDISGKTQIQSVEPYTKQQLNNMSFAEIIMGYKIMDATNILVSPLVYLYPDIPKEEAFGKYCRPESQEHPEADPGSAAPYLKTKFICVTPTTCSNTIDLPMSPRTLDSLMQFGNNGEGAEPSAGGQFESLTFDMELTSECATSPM
In short: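 Fluorescence intensity of 6-FAM-labelled reporter fragments, separated by capillary electrophoresis after RT-PCR, gave the signal. Cells were HepG2 transfected with cis-element reporter units and treated 24 h; fitting was bidirectional relative to DMSO.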

[10] = ATG_Sox_CIS: Attagene CIS-FACTORIAL HepG2 Assay for human SRY-box transcription factor (SOX) (AID 2282960); details: HepG2 Attagene cis-factorial SOX reporter, mRNA; actives raise or lower the signal
In short: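 Gain- or loss-of-signal endpoint, fitted bidirectionally with DMSO as negative control. Based on reporter mRNA from transfected HepG2 cells harvested 24 h post-treatment and quantified via RT-PCR and capillary electrophoresis.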

Measured: AC50

COC(=O)c1ccc(C=O)cc1
inactive: [1] | [2] | [3] | [4] | [5] | [6] | [7]

OCC1CCCO1 (stereo not given)
inactive: [1] | [2] | [3] | [4] | [5] | [8] | [6] | [9] | [7]

CCOCOCC
inactive: [1] | [2] | [3] | [4] | [5] | [6] | [9] | [7]

CCCCCC/C=C/CCCCCCCC(=O)O
inactive: [1] | [2] | [3] | [4] | [5] | [8] | [6] | [9] | [7]

Cc1ccc(O)c(-n2nc3ccccc3n2)c1
inactive: [1] | [2] | [5] | [8] | [6] | [9] | [7]
active: [3] 12.2 µM | [4] 13.5 µM

CCCCCCCCCCCCCCCCC
active: [3] 27.2 µM
inactive: [1] | [2] | [4] | [5] | [10] | [6] | [7]

O=C1OC(=O)c2ccc3c4c(ccc1c24)C(=O)OC3=O
inactive: [1] | [2] | [3] | [4] | [5] | [8] | [6] | [9] | [7]

Cc1cc(C)c(O)c(C(C)(C)C)c1
active: [3] 27.1 µM
inactive: [1] | [2] | [4] | [5] | [8] | [6] | [9] | [7]

Brc1ccccn1
inactive: [1] | [2] | [3] | [4] | [5] | [8] | [6] | [9] | [7]

COCCC(=O)OC
inactive: [1] | [2] | [3] | [4] | [5] | [8] | [6] | [7]

CCN(CC)c1ccc2c(c1)Oc1cc(N(CC)CC)ccc1C21OC(=O)c2ccccc21
inactive: [1] | [2] | [4] | [5] | [9] | [7]
active: [3] 1.04 µM | [6] 17.6 µM

COC(F)(C(F)F)C(F)(F)F (stereo not given)
inactive: [1] | [2] | [3] | [4] | [10] | [8] | [6] | [9] | [7]

Brc1nc2ccccc2s1
inactive: [1] | [2] | [3] | [5] | [8] | [6] | [9] | [7]
active: [4] 18.1 µM

O=C(O)C(F)(F)C(F)(F)C(F)(F)C(=O)O
inactive: [1] | [2] | [3] | [4] | [5] | [10] | [6] | [7]

O=C(O)C(F)(F)C(F)(F)C(F)(F)C(F)(F)C(F)(F)C(F)(F)C(F)F
inactive: [1] | [2] | [5] | [8] | [9] | [7]
active: [3] 27.6 µM | [4] 46.1 µM | [6] 63.5 µM

CCCCC(CC)COC(=O)c1ccc(N(C)C)cc1 (stereo not given)
inactive: [1] | [2] | [5] | [10] | [6] | [7]
active: [3] 8.25 µM | [4] 32.6 µM

OCCCc1cccnc1
inactive: [1] | [2] | [3] | [4] | [10] | [8] | [6] | [9] | [7]

O=S(=O)(O)c1ccc(Cl)cc1
inactive: [1] | [2] | [3] | [4] | [6] | [9] | [7]

CO[Si](CCCOCC1CO1)(OC)OC (stereo not given)
inactive: [1] | [2] | [3] | [4] | [10] | [8] | [6] | [9] | [7]

CC(O)C#CC(C)O (stereo not given)
inactive: [1] | [4] | [6] | [7]
active: [2] 81.3 µM | [3] 148 µM | [8] 73.1 µM

c1ccc(C[P+](c2ccccc2)(c2ccccc2)c2ccccc2)cc1
inactive: [1] | [2] | [3] | [4] | [10] | [8] | [6] | [7]

Nc1cccnc1N
inactive: [1] | [2] | [3] | [4] | [10] | [6] | [9] | [7]

CC(C)(C)C(=O)C1C(=O)c2ccccc2C1=O
active: [1] 27.8 µM | [3] 13.9 µM | [4] 59.7 µM
inactive: [2] | [10] | [8] | [6] | [9] | [7]

CSc1ccc(O)cc1C
inactive: [1] | [2] | [4] | [10] | [8] | [6] | [9] | [7]
active: [3] 44.3 µM

CC(C)C(=O)OCc1ccccc1
inactive: [1] | [2] | [3] | [4] | [10] | [6] | [9] | [7]
